Measurements published in PubChem BioAssay AID1053124 (Broad Institute, 2014).
Measured potencies and affinities stand elsewhere. The source made the active and inactive calls.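 How the source made its calls: active means cell killing whose fitted half-effect concentration is at most twice the top valid dose tested; inconclusive means flat curve with 30 to 70% killing, or a poor fit; inactive means effect in the rising direction, plus the rest.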

Experiment: A549 cell cytotoxicity, dose response, cytotoxicity control, ATP luminescence, cherry-pick, set 2 (AID 1053124)
Conditions: A549 viability, ATP luminescence (CellTiter-Glo), 72 h; series mostly up to 26 µM
In the case of CCOC(=O)c1c(C)n(C)c2ccc(OCC(O)CN3CCC(C)CC3)cc12 (centres undefined), the outcome is reported as “inactive”.
In the case of O=C(O)c1ccc(N/N=C/c2ccc(-c3ccccc3Cl)o2)cc1, the outcome is reported as “inactive”.
With Cc1cccn2c(=O)c3cc(C(N)=S)c(=N)n(CCCOC(C)C)c3nc12 the outcome was “inactive”.
In the case of CCC(=O)N1C(C(=O)NCc2ccc(OC)cc2)CSC1c1ccc(OC)cc1 (centres undefined), the outcome is reported as “inactive”.
With CCN(CC)Cc1c(O)c(Cl)cc2c(C)cc(=O)oc12 the outcome was “inactive”.
With O=c1c2ccccc2n(CC(O)CN2CCCCC2)c2ccccc12 (centres undefined) the outcome was “inactive”.
For CC(C)CCN(CCC(C)C)CC(O)Cn1c2ccccc2c(=O)c2ccccc21 (centres undefined), the outcome was “inactive”.
With Cc1c(Nc2c3ccccc3nc3ccccc23)c(=O)n(-c2ccccc2)n1C the outcome was “inactive”.
For Cc1cccn2c(=O)c3cc(C(=O)NCC4CCCO4)c(=N)n(CC4CCCO4)c3nc12 (centres undefined), the outcome was “inactive”.
In the case of CC(C)c1ccc(/C=C2\Oc3c(ccc(O)c3CN3CCN(C)CC3)C2=O)cc1, the outcome is reported as “inactive”.
For Cc1ccc(NC(=O)Nc2ccnc(-c3cccnc3)n2)cc1, the outcome was “inactive”.
With Cc1nc(CCNC(=O)Cc2ccc(Cl)cc2)cs1 the outcome was “inactive”.
In the case of C/C(=N\NC(=O)CC#N)c1cc2ccc(O)cc2oc1=O, the outcome is reported as “inactive”.
With COc1ccccc1C1C2=C(CC(C)(C)CC2=O)N(CC(=O)O)C2=C1C(=O)CC(C)(C)C2 the outcome was “inactive”.
With Cc1ccc(S(=O)(=O)c2cc3c(=O)n4ccccc4nc3n(C)c2=N)cc1 the outcome was “inactive”.
In the case of CN(C)/C=C/C(=O)c1c(F)cccc1F, the outcome is reported as “inactive”.
With CC(=O)Oc1ccc2cc(-c3nc4ccccc4n3C)c(=O)oc2c1 the outcome was “inactive”.
For N#Cc1c2ccc(OCC(N)=O)cc2n2ccccc12, the outcome was “inactive”.
In the case of C[C@H](NC(=O)c1nc[nH]c1C(=O)N[C@@H](Cc1ccccc1)C(=O)OC(C)(C)C)C(=O)OCc1ccccc1, the outcome is reported as “inactive”.
In the case of CC(=O)NNc1cc(N2CCOCC2)nc(N2CCOCC2)n1, the outcome is reported as “inactive”.
In the case of COc1ccc(CCNC(=O)c2cc(S(=O)(=O)N3CCCCC3)c[nH]2)cc1OC, the outcome is reported as “inactive”.
With COc1cc(C(=O)NCCCNc2nc3c(C)cc(C)cc3cc2C#N)cc(OC)c1OC the outcome was “inactive”.
With Cc1ccc(C(=O)OCC(=O)Nc2c(C)nn(-c3ccccc3)c2C)c(O)c1 the outcome was “inactive”.
With CC(=O)c1cc2c(ccc3ccccc32)oc1=O the outcome was “inactive”.
With Nc1ccc2nc(-c3ccccc3)cnc2c1 the outcome was “inactive”.
For CSCCC1(C(=O)O)NC(c2ccccc2O)C2C(=O)N(C(C)C)C(=O)C21 (centres undefined), the outcome was “inactive”.
In the case of Cc1ccc(S(=O)(=O)CCC(=O)OCC(=O)Nc2cccc(S(=O)(=O)N3CCCCC3)c2)cc1, the outcome is reported as “inactive”.
For COc1ccccc1N1CCN(C2CCC(C)CC2)CC1 (centres undefined), the outcome was “inactive”.
In the case of COc1ccccc1C(=O)c1cc2ccc(O)cc2oc1=O, the outcome is reported as “inactive”.
With Cc1cc(-n2c(=O)c(C#N)cc3c(=O)n4cccc(C)c4nc32)no1 the outcome was “inactive”.
In the case of COc1ccc(CCNC(=O)CSc2cn(Cc3cccc(C)c3)c3ccccc23)cc1OC, the outcome is reported as “inactive”.
With COC(=O)C1=CN(C)C=C(C(=O)OC)C1c1ccccc1Cl the outcome was “inactive”.
With CNC(=O)c1ccc(NC(=O)c2cccc(C(F)(F)F)c2)cc1 the outcome was “inactive”.
With CCOC(=O)c1cc2c(=O)n3ccccc3nc2n(Cc2ccc(Cl)cc2)c1=N the outcome was “inactive”.
In the case of CCOC(=O)C1=CN(CC2CCCO2)C=C(C(=O)OCC)C1c1ccccc1C(F)(F)F (centres undefined), the outcome is reported as “inactive”.
For O=C(Cn1ccc([N+](=O)[O-])n1)N1CCCCCC1, the outcome was “inactive”.
With Cc1cccn2c(=O)c3cc(C(=O)NC(C)c4ccccc4)c(=N)n(CCCn4ccnc4)c3nc12 (centres undefined) the outcome was “inactive”.
For CSc1ccc(Cn2c(C)c(C(=O)NCc3cccc(Cl)c3)sc2=O)cc1, the outcome was “inactive”.
In the case of O=C(/C=C/c1ccccc1)C1=C(O)C(=O)N(CCO)C1c1ccc2c(c1)OCO2 (centres undefined), the outcome is reported as “inactive”.
